CF NFkB inh: inhibitors of PAF-induced NF-kB signaling, primary screen, cell-based, GFP fluorescence, uHTS; inhibition, % at 5 µM; KKLEB NF-kB-GFP reporter, GFP fluorescence overnight; hit rate 0.86% among 360,000;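 active = at least 50% inhibition at 5 µM, scaled per plate between neutral and stimulator controls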;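 note: PAF is a Pseudomonas aeruginosa culture filtrate used as stimulus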
HIF-2a inh: HIF-2a reporter inhibitors, primary screen, luminescence, 786-0 RCC cells | 786-0 RCC cells HIF-2a reporter, luciferase luminescence, overnight | inhibition, % at 18.8 µM | hit rate 0.72% among 360,000;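 active = inhibition of the luminescence signal of 40% or more relative to plate controls, in a single-dose primary screen at 18.75 µM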
MITF TRPM1 inh: inhibitors of MITF-dependent TRPM1 promoter reporter, primary screen, cell-based, SK-MEL-5, single point, luciferase; SK-MEL-5 TRPM1 promoter luciferase, 24 h; inhibition, % at 12.5 µM; hit rate 0.83% among 330,000; AID 488899, 2010;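 active = mean inhibition across replicates of 60% or more, whatever share of single replicates reaches that level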
CHOP inhibitor: inhibitors of CHOP promoter induction, primary screen, cell-based, unfolded protein response, luciferase reporter. CHO-K1 CHOP-promoter luciferase, tunicamycin-induced, 15-18 h. inhibition, % at 10 µM. hit rate 3.8% among 220,000;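 active = compounds that reduced the stress-induced luciferase reporter signal by more than about 70% of percent inhibition, limit read from the data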
Peg3 promoter: Peg3 promoter-driven luciferase inhibitors, primary screen, cell-based, HeLa, luciferase luminescence. hit rate 1.7% among 360,000. HeLa PEG-Prom luciferase reporter, overnight. inhibition, % at 20 µM. AID 588405, 2011;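 active = inhibition of at least 50% at 20 µM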
KKLEB cytotox: cytotoxicity in KKLEB CF airway cells, primary screen, cytotoxicity control for CF NF-kB inhibitor project, cell-based, uHTS, fluorescence assay plates; AID 602141, 2011; activity change (cytotoxicity), % at 5 µM; hit rate 0.36% among 360,000; KKLEB CF airway cells viability, ATPlite luminescence, overnight; stronger effect = lower value; cells stimulated with P. aeruginosa culture filtrate;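 active = corrected activity change at or below -50% at 5 µM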
Mdm2 MdmX conf: retested Mdm2-MdmX interaction blockers, confirmation, cell-based, luminescence, single concentration, set 2; SaOS-2 split-luciferase Mdm2/MdmX complementation; shares compounds with HIF-2a inh; AID 504601, 2011; hit rate 99% among 740; inhibition, % at 8 µM;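 active = mean inhibition of the luminescence signal across two replicates at or above 26 percent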
HIF-2a inh conf: HIF-2a reporter inhibitor retest, confirmation, luminescence, 786-0 RCC cells | shares compounds with HIF-2a inh | HIF-2a luciferase reporter luminescence, overnight | inhibition, % at 18.8 µM | hit rate 56% among 1,800 | AID 651580, 2012;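 active = mean inhibition across four replicates of at least 40 percent at the single tested concentration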
HIF-1a cs: HIF-1a luciferase reporter signal reduction – MiaPaCa-2 cells, single concentration, counter-screen for HIF-2a inhibitor project, confirmation; shares compounds with HIF-2a inh; MiaPaCa-2 HIF-1a luciferase reporter, desferoxamine, overnight; inhibition, % at 18.8 µM; hit rate 72% among 1,800;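 active = mean inhibition of the reporter signal across four replicates at the single tested dose of 50% or more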
Each line names hits and unclear results; the compound was inactive in the other large screens (follow-up assays come after a bar, where shown). An excerpt weighted towards active compounds, which were near 4.3% of everything screened.

N#Cc1ccsc1NC(=O)COC(=O)CCCSc1nc2ccccc2s1	HIF-2a inh 64, CHOP inhibitor 73 | HIF-2a inh conf 69 | HIF-1a cs 53
O=C(O)COc1ccc2oc3ccccc3c2c1	HIF-2a inh 53 | HIF-2a inh conf 68 | HIF-1a cs inactive
CCc1nc2c(OCc3ccc(C(F)(F)F)cc3)cccn2c1N(C=O)Cc1ccc(OC)cc1	none (no result: MITF TRPM1 inh, CHOP inhibitor)
CC(C)NC(=O)c1c(O)c2ccccc2[nH]c1=O	none | Mdm2 MdmX conf 92
CCC(=O)N1CCN(c2ccc(NC(=O)c3ccc([N+](=O)[O-])o3)cc2)CC1	CF NFkB inh 56.3, HIF-2a inh 61.1, MITF TRPM1 inh 79.9, Peg3 promoter 105.8 | HIF-2a inh conf inactive | HIF-1a cs 73.8
CCc1ccccc1NC(=O)CCCSc1nc2ccccc2s1	none
O=C(Nc1ccc(N2CCN(Cc3ccccc3F)CC2)cc1)c1ccc([N+](=O)[O-])o1	CF NFkB inh 81.3, HIF-2a inh 92.6, MITF TRPM1 inh 98.4, Peg3 promoter 99.8, KKLEB cytotox -76.7 (no result: CHOP inhibitor) | HIF-2a inh conf inactive | HIF-1a cs 104.7
CCOC(=O)c1nnc(-c2cccs2)nc1Oc1ccc(Cl)cc1	HIF-2a inh 42 | HIF-2a inh conf inactive | HIF-1a cs inactive
CCCOc1ccc(/C=N/NC(=O)CN2CCCCC2)cc1OCC	none (no result: CHOP inhibitor)
CCOC(=O)CNC(=O)CSc1ncnc2c1cnn2-c1ccc(C)cc1	none
COC(=O)Nc1nc(-c2ccccc2)c(C(=O)c2ccc(Cl)cc2)s1	none
COc1ccc(S(=O)(=O)N2CCCCCC2)cc1C(=O)NCc1ccc(C)cc1	none (no result: CHOP inhibitor)
O=C(O)c1cccc(-n2c(/C=C/c3cccc([N+](=O)[O-])c3)nc3ccccc3c2=O)c1	none (no result: CHOP inhibitor)
Cc1c(CCC(=O)O)c(=O)oc2cc(OCc3ccccc3Br)ccc12	HIF-2a inh 78 (no result: CHOP inhibitor) | HIF-2a inh conf 92 | HIF-1a cs 52
O=C(COc1ccc(S(=O)(=O)N2CCOCC2)cc1)NC1CCCCC1	none (no result: CHOP inhibitor)
Cc1ccc(C(=O)C(C(=O)/C=C/c2ccccc2)=C2SCCCS2)cc1	HIF-2a inh 92.9, MITF TRPM1 inh 86.2, Peg3 promoter 109.5 | Mdm2 MdmX conf 103.2 | HIF-2a inh conf 86.3 | HIF-1a cs 102.9
Cc1ccc2nc3c(cc2c1)CN(Cc1ccco1)C(=NCC1CCCO1)S3 (stereo not given)	none
CN(C)CCn1c2ccccc2c2nc3ccc([N+](=O)[O-])cc3cc21	none (no result: MITF TRPM1 inh) | Mdm2 MdmX conf 102
CCc1cc(SC#N)cc(C)c1N	HIF-2a inh 63 | HIF-2a inh conf inactive | HIF-1a cs inactive
Cc1nc2cc(-c3ccccc3)nn2c(C)c1CCC(=O)N1CCN(c2ccccc2)CC1	HIF-2a inh 69 (no result: MITF TRPM1 inh) | HIF-2a inh conf 79 | HIF-1a cs 53
CC1(C)OC2CC3C4CC=C5CC(O)CCC5(C)C4CCC3(C)C2(C(=O)CO)O1 (stereo not given)	none (no result: CHOP inhibitor)
C#CCN(C(=O)c1ccc(OC)c(OC2CCN(C(C)C)CC2)c1)C1CCCCC1	none (no result: CHOP inhibitor)
C=CCN=C(NC#N)SCc1ccccc1	none
COc1cc(C(=O)NC23CC4CC(CC(C4)C2)C3)cc(OC)c1OC	none (no result: CHOP inhibitor)
O=c1nc(/C=C/c2cc([N+](=O)[O-])ccc2Cl)cc(C(F)(F)F)[nH]1	HIF-2a inh 83 | HIF-2a inh conf 61 | HIF-1a cs 79
O=C(/C=C/c1cccs1)Nc1nccs1	none
N#Cc1ncc(-c2ccc3c(c2)OCCOCCOCCOCCO3)nc1C#N	none
CC(OC(=O)CCCSc1nc2ccccc2s1)C(=O)NC(N)=O (stereo not given)	HIF-2a inh 50 | HIF-2a inh conf 85 | HIF-1a cs 63
O=C1NN=C(c2ccc(Cl)cc2)CC1c1c[nH]c2ccccc12 (stereo not given)	none
OCCN1CCN(Cc2cc(Cl)c3cccnc3c2O)CC1	none
COc1ccc(/C=C2\CN(Cc3ccccc3)C/C(=C\c3ccc(OC)c(O)c3)C2=O)cc1O	CF NFkB inh 100, MITF TRPM1 inh 98, Peg3 promoter 102, KKLEB cytotox -69 (no result: CHOP inhibitor) | Mdm2 MdmX conf 102
Cc1ccc(N=c2c([N+](=O)[O-])nn(-c3ccc4c(c3)OCCO4)n2O)cc1F	HIF-2a inh 70 | HIF-2a inh conf 84 | HIF-1a cs 94
CC(C)(C)c1ccc(-c2cc(N)n[nH]2)cc1	HIF-2a inh 87, MITF TRPM1 inh 95, CHOP inhibitor 91 | HIF-2a inh conf 95 | HIF-1a cs 74
CC(=O)Nc1nc(-c2ccc3c(c2)CCN3C(=O)C2CC2)c(C)s1	none (no result: CHOP inhibitor) | Mdm2 MdmX conf 97
Cc1c(CCC(=O)N[C@@H](CC(C)C)C(=O)O)c(=O)oc2cc3oc4c(c3cc12)CCCC4	HIF-2a inh 65 (no result: MITF TRPM1 inh, CHOP inhibitor) | HIF-2a inh conf 75 | HIF-1a cs inactive

Assay outcomes: PubChem, several laboratories
